# MARV entry inh = blocks Marburg virus binding or cell entry; Marburg virus pseudotype entry/binding inhibition, cell-based; actives 6.5% (n = 18,000); Potency, µM (top dose mostly 49.2 µM), for inactives: at the top dose activity change, negative = inhibition, most hits filed as inhibitors
# Lassa entry = blocks Lassa virus binding or cell entry; Lassa virus pseudotyped entry inhibition, cell-based qHTS; Potency, µM (top dose mostly 49.2 µM), inactives show top-dose activity change, negative = inhibition, most hits filed as inhibitors; actives 4.1% (n = 18,000); AID 720533
# * marks the source's active call; other numbers are inactive results; ? = inconclusive; . = not tested or not shown; ! = repeats disagree; [ ] = another dose, or the depositor's remark. An excerpt weighted towards active compounds, which were near 8% of everything screened. Calls come from the whole dose curve; tested in HEK293 cells. % is set by controls: 0 for no effect and ±100 for the full control effect; potency is the fitted concentration of half-maximal effect.
SMILES,MARV entry inh,Lassa entry
C=CCN1C[C@H](C(=O)N(CCCN(C)C)C(=O)NCC)C[C@@H]2c3cccc4[nH]cc(c34)C[C@H]21,7.94µM*,-11.8%
CCCCCCCCCCCCCCCCCC[N+](C)(C)CCC[Si](OC)(OC)OC,4.5%,-16.1%
CC[C@@H](C(=O)[C@@H](C)[C@@H](O)[C@H](C)[C@@H]1O[C@@H]([C@@H](CC)C(=O)O)CC[C@@H]1C)[C@H]1O[C@]2(C=C[C@@H](O)[C@]3(CC[C@@](C)([C@H]4CC[C@](O)(CC)[C@H](C)O4)O3)O2)[C@H](C)C[C@@H]1C,-78.8%,3.16µM*
C=CC[C@@H]1C=C(C(=O)OC)N(C(=O)C(F)(F)F)[C@@H](c2ccccc2Br)[C@@H]1C,9.1%[8.59 µM],2.9%[8.59 µM]
CC(C)C1C(=O)N(Cc2cn(CCC3OCCCO3)nn2)CCS(=O)(=O)N1Cc1ccc(-c2ccc(F)cc2)cc1 (stereo not given),?,-20.8%
CC(C)C[C@H](CO)NS(=O)(=O)c1cccc(Cl)c1F,84.8%,6.3%
Cc1ccc(NC2=CC(=O)c3sc(C)nc3C2=O)cc1,3.98µM*,3.55µM*
COC(=O)[C@H]1[C@H](C)[C@@]2(O)c3ccccc3N(C)[C@@]1(C)[C@H]2O,-24.9%[8.59 µM],-14.0%[8.59 µM]
CC(C)CON=C1C[C@@H](O)[C@@H](O)[C@@H]2[C@H]3C(=O)N(Cc4ccc5c(c4)OCO5)C(=O)[C@@H]3CC[C@H]12,30.0%[8.59 µM],19.8%[8.59 µM]
CC1=CC(=O)c2c(O)cccc2C1=O,3.98µM*,3.16µM*
O=C(CCCN1CCC(O)(c2ccc(Cl)cc2)CC1)c1ccc(F)cc1,12.6µM*,?
COc1cc(C2c3cc4c(cc3C(OC3OC5COC(C)O[C@@H]5C(O)C3O)C3COC(=O)C23)OCO4)cc(OC)c1O (stereo not given in full),1.12µM*,?
COc1cc(OC)c2c(-c3ccccc3)cc(=O)oc2c1C(CCN1CCOCC1)c1ccc2c(c1)OCO2 (stereo not given),10µM*,?
C[N+](C)(C)CC#CCOC(=O)Nc1cccc(Cl)c1,2.7%,-12.8%
CC(=O)OC[C@H]1O[C@@H](ON=C2C[C@@H](O)[C@@H](O)[C@@H]3[C@H]4C(=O)N(C5CCCCC5)C(=O)[C@@H]4CC[C@@H]23)[C@H](OC(C)=O)[C@@H](OC(C)=O)[C@H]1OC(C)=O,-25.3%[8.59 µM],-0.6%[8.59 µM]
O=C(NC1CCN(Cc2ccccc2)C1)c1cnn(-c2ncc3c(n2)-c2ccccc2CC3)c1C1CC1 (stereo not given),5.01µM*,-15.4%
O=C(C=NO)NCCCCNC(=O)C=NO,-2.6%[8.59 µM],12.7%[8.59 µM]
CCN1C(=O)[C@@H]2[C@H]3[C@H](O)[C@H](O)CC(=NOCC[C@@H]4C=C[C@H](OC(C)=O)[C@@H](COC(C)=O)O4)[C@@H]3CC[C@H]2C1=O,-14.6%[8.59 µM],-1.4%[8.59 µM]
O=C(Nc1cccc(C(=O)NC2CC2)c1)c1ccccc1,43.3%,11.3%
CC(=O)[C@@]1(O)CC[C@H]2[C@@H]3C=C(Cl)C4=CC(=O)CC[C@]4(C)[C@H]3CC[C@@]21C,1.0%,-21.0%
CC[C@H]1OC(=O)[C@H](C)[C@@H](O[C@H]2C[C@@](C)(OC)[C@@H](O)[C@H](C)O2)[C@H](C)[C@@H](O[C@@H]2O[C@H](C)C[C@H](N(C)C)[C@H]2O)[C@](C)(O)C[C@@H](C)CN(C)[C@H](C)[C@@H](O)[C@]1(C)O,2.82µM*,?
COc1cccc([C@H]2Oc3ccc(OC)cc3C(=NOCC[C@@H]3C=C[C@H](OC(C)=O)[C@@H](COC(C)=O)O3)[C@H]2O)c1,-24.0%[8.59 µM],.
CN1CCC(=C2c3ccccc3CCc3cccnc32)CC1,-24.5%,-4.5%
COC(=O)N[C@H](CC(C)=O)c1ccc2c(c1)OCO2,-17.1%[8.59 µM],-14.8%[8.59 µM]
O=C(CCCN1CCC(O)(c2ccc(Br)cc2)CC1)c1ccc(F)cc1,?,-15.9%[17.8 µM]
SMILES,MARV entry inh,Lassa entry
CC(C)(C)c1ccc(O[C@@H]2[C@H](O)CO[C@@H]2C=CC#Cc2ccccc2)cc1,-9.0%[8.59 µM],-28.4%[8.59 µM]
CC[C@@]1([C@@H]2O[C@@H]([C@H]3O[C@@](O)(CO)[C@H](C)C[C@@H]3C)C[C@@H]2C)CC[C@H]([C@]2(C)CC[C@]3(C[C@H](O)[C@@H](C)[C@@H]([C@@H](C)[C@@H](OC)[C@H](C)C(=O)O)O3)O2)O1 (stereo in doubt),3.98µM*!,2.82µM*!
COC(=O)c1ccc(C(=O)N2CCc3c(C(=O)NC(C)c4ccco4)c(OC)cc(=O)n3CC2)cc1 (stereo not given),18.1%,-0.4%
CCOC(=O)OC[C@H]1O[C@H](C#Cc2ccc(F)cc2F)C=C[C@H]1OC(=O)OCC,-14.6%[8.59 µM],1.1%[8.59 µM]
CCCCCCN1C[C@H](O)[C@@H](n2cc(C3CC3)nn2)C[C@H]1c1ccc(C)cc1,?,-5.6%
COc1ccc2c(c1OC)C(=O)OC2C1c2cc3c(cc2CCN1C)OCO3 (stereo not given),7.6%,-1.0%
O=C(NCc1ccccn1)c1cnn(-c2nccc(-c3cccs3)n2)c1C1CC1,-8.4%,-11.0%
CCCCCCN1C[C@@H](n2cc(COC(=O)c3ccccc3)nn2)[C@H](O)C[C@H]1c1ccc(Cl)cc1,?,-19.7%
Cc1nc(-c2ccc(-c3ccc(C(=O)N4CCc5cc6c(cc54)C4(CCN(C)CC4)CO6)cc3)c(C)c2)no1,10µM*,28.2µM*
Oc1ccc(/C=C/c2cc(O)cc(O)c2)cc1,7.08µM*,7.94µM*
Cc1ccnn1CC(=O)N1CCOc2c(cc(-c3csc4ccccc34)cc2OC2CCOC2)C1 (stereo not given),-4.9%,-8.8%
COc1cc2c(cc1OC)[C@@H]1O[C@](CCCCN3C(=O)c4ccccc4C3=O)(C2)OC2=C1C(=O)CCC2,-17.1%[8.59 µM],.

# Screening results deposited in PubChem by National Center for Advancing Translational Sciences (NCATS).
